In PubChem BioAssay:
For part of these data: Results with a measured potency or affinity are listed apart. Calls of active or inactive are those of the source.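 How the source made its calls, unless noted: active means dose curve with midpoint inside tested range, moderate steepness, plateau gap beyond fit error, low compound glow and bead-link interference; inactive means the rest.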

Tests used:
[1] = molecular target: Cell division control protein 42 homolog (Homo sapiens) (UniProt P60953); experiment: inhibition of fluorescent GTP binding to constitutively active Cdc42 – biochemical, multiplex bead flow cytometry, Bodipy-FL-GTP, dose response (AID 1333;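 active means fitted half-maximal concentration within the tested dose range, moderate curve steepness, a statistically real signal drop, and little compound fluorescence or tag-binding interference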)
[2] = molecular target: Cell division control protein 42 homolog (Homo sapiens) (UniProt P60953); experiment: inhibition of fluorescent GTP binding to wildtype Cdc42 – biochemical, multiplex bead flow cytometry, Bodipy-FL-GTP, dose response (AID 1334;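 active means fitted half-maximal concentration within the tested range, moderate curve steepness, significant signal drop, and little compound fluorescence or bead-linkage interference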); settings: bead-based flow cytometry, Bodipy-FL-GTP binding to GST-Cdc42; at 100 µM (top of the series) unless noted
[3] = molecular target: GTPase HRas (Homo sapiens) (UniProt P01112); experiment: Ras wt fluorescent GTP loading blockade – biochemical, wildtype, multiplex bead flow cytometry, dose response (AID 1335;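 active means fitted half-maximal concentration within 10 nM to 100 µM, steepness 0.5 to 2, significant signal drop, low assay interference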); settings: bead-based flow cytometry, Bodipy-GTP binding to GST-Ras; at 100 µM (top of the series) unless noted
[4] = system: Ras-related protein Rab-7a (dog), GTP binding; experiment: blockers of fluorescent GTP binding to Rab7 – biochemical, wildtype, multiplex bead flow cytometry, dose response (AID 1336; call rule not given here)
[5] = molecular target: Ras-related C3 botulinum toxin substrate 1 (Homo sapiens) (UniProt P63000); experiment: inhibition of wildtype Rac1 nucleotide loading – biochemical, multiplex bead flow cytometry, dose response (AID 1340); settings: GST-Rac1 beads, Bodipy-FL-GTP binding; at 100 µM (top of the series) unless noted
[6] = molecular target: GTPase HRas (Homo sapiens) (UniProt P01112); experiment: blockade of GTP loading onto mutant Ras – biochemical, activated mutant, multiplex bead flow cytometry, dose response (AID 1341;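 active means dose-response curve with midpoint inside the tested range, moderate steepness, significant amplitude and little compound fluorescence or bead-attachment interference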;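 further: GST-tagged constitutively activated Ras mutant immobilized on beads and multiplexed with other GTPases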)

Cell division control protein 42 homolog (Homo sapiens), sequence (P60953 whole entry, looked up): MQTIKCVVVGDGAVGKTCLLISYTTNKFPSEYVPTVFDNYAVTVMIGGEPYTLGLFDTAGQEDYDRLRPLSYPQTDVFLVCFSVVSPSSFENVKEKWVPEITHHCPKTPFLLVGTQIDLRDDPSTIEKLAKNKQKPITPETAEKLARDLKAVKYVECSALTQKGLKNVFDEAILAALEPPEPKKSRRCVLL
GTPase HRas (Homo sapiens), sequence (P01112 whole entry, looked up): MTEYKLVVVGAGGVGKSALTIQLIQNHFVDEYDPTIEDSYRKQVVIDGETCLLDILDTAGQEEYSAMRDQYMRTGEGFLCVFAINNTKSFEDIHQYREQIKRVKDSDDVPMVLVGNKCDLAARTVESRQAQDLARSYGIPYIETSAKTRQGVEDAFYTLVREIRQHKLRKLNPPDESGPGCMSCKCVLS

Compound	outcome [1]	fluorescence, percent of control (lower = inhibition) [2] [%]	GTP binding, percent of control [3]	outcome [4]	GTP binding signal, raw median fluorescence (lower = inhibition) (MCF (arbitrary fluorescence units)) [5]	outcome [6]
Cc1ccc(/C=N/N(C)C2=NS(=O)(=O)c3ccccc32)o1	inactive	27.1	57.3%	inactive	132	inactive
Cc1nc2ccc(-c3nc4ccc(N)cc4[nH]3)cc2[nH]1	inactive	35.3	79.9%	inactive	210	inactive
CCOC(=O)c1ccc2ncc(-c3ccccc3)nc2c1	inactive	33.5	79.4%	inactive	259	inactive
CCN(CC)c1ccc(/C=C(\C#N)c2nc(-c3cccs3)c(NC(C)=O)s2)cc1	inactive	99.5	114%	inactive	0	inactive
Cn1nc(C(F)(F)F)c(/C=N/OC(=O)c2ccccc2)c1SCc1ccc(Cl)cc1	inactive	98.8	181%	inactive	175	inactive
Cc1cccc(Cc2c(C)nc3nc(SCC(=O)O)nn3c2C)c1	inactive	30.6	81.6%	inactive	227	inactive
C=CCc1cc(/C=C/c2nc(O)c([N+](=O)[O-])c(=O)[nH]2)cc(OC)c1O	inactive	31.5	77.1%	inactive	177	inactive
O=C(O)c1ccc(/C=N/NC(=O)c2cc(-c3ccc4c5c(cccc35)CC4)n[nH]2)cc1	inactive	28.2	71.2%	inactive	151	inactive
NS(=O)(=O)c1cccnc1Nc1c(Cl)cccc1Cl	inactive	90.6	152%	inactive	187	inactive
Cn1c(=O)n(Cc2ccc(F)cc2)c(=O)c2c1nc1n2CCN1Cc1ccco1	inactive	31.2	68.1%	inactive	164	inactive
CCN(CC)c1ccc(/C=c2/sc3nnc(-c4ccccc4C)n3c2=O)cc1	inactive	120	123%	inactive	236	inactive
CC(C)OCCCn1c(=NC(=O)c2ccncc2)c(C#N)cc2c(=O)n3ccccc3nc21	inactive	88.2	160%	inactive	161	inactive
O=C(O)c1cccc(NCc2ccc3c(c2)OCO3)c1	inactive	64.9	88.8%	inactive	41.9	inactive
O=C(Nc1cccc(-c2nnc(-c3ccco3)o2)c1)c1ccccc1	inactive	33.7	76.1%	inactive	190	inactive
Nc1cccc(S(=O)(=O)c2cccc(N)c2)c1	inactive	96.8	150%	inactive	191	inactive
COC(=O)c1cn(CCOc2ccccc2)c2ccccc12	inactive	34.2	83%	inactive	225	inactive
O=c1c2ccccc2nc2c3ccccc3c(Cl)nn12	inactive	36.6	83.1%	inactive	213	inactive
O=C1CC(c2ccc(F)cc2)Sc2ccccc2N1 (stereo not given)	inactive	101	170%	inactive	207	inactive
COc1ccccc1NS(=O)(=O)c1cc([N+](=O)[O-])ccc1N/N=C/c1sc(N2CCOCC2)nc1-c1ccccc1	inactive	73.1	81%	inactive	230	inactive
COc1cc(CCNc2ccc3nnc(-c4ccccc4)n3n2)cc(OC)c1OC	inactive	34.8	44%	inactive	123	inactive

Compound	outcome [1]	fluorescence, percent of control (lower = inhibition) [2] [%]	GTP binding, percent of control [3]	outcome [4]	GTP binding signal, raw median fluorescence (lower = inhibition) (MCF (arbitrary fluorescence units)) [5]	outcome [6]
COC(=O)COc1ccc(/C=N/NC(=O)c2ccc(N(Cc3ccccc3)S(C)(=O)=O)cc2)cc1	inactive	39.7	55.5%	inactive	124	inactive
CCOc1ccc(-n2nc3c(SCCN4CCCC4)nnc(C)c3c2C)cc1	inactive	57.3	71.4%	inactive	230	inactive
c1ccc(C2=Nn3c(nnc3-c3ccco3)SC2)cc1	inactive	34	81.7%	inactive	183	inactive
O=C(O)c1ccc(COc2cccc3ccccc23)o1	inactive	58.3	89.1%	inactive	31.9	inactive
COc1ccc(CNc2nc3c(c(=O)n(Cc4ccc(Cl)cc4)c(=O)n3C)n2C)cc1	inactive	29.3	80.3%	inactive	228	inactive
COc1ccc(-n2cc(-c3ccccc3)c3c(=O)[nH]cnc32)cc1	inactive	39.1	84.4%	inactive	327	inactive
O=C(COc1ncnc2cc([N+](=O)[O-])ccc12)NCc1ccc2c(c1)OCO2	inactive	42.7	56.9%	inactive	118	inactive
O=C(CCl)Nc1cccn2ncnc12	inactive	37.7	83%	inactive	274	inactive
O=C(COC(=O)/C=C/c1ccc(Cl)cc1)Nc1ccc2c(c1)OCCO2	inactive	40.2	59.5%	inactive	162	inactive
Cc1c(C(=O)N/N=C/c2ccc(O)c(Br)c2)sc(N)c1C#N	inactive	27.1	64.7%	inactive	151	inactive
O=C(O)C1(NCc2ccccc2Cl)CCCCC1	inactive	66	91.3%	inactive	34.5	inactive
O=C(Cn1c(-c2cscn2)nc2ccccc21)Nc1cc(F)ccc1F	inactive	33.9	75.9%	inactive	210	inactive
Cc1cc2ccccn2c1C(=O)c1cccc([N+](=O)[O-])c1	inactive	34	81.2%	inactive	250	inactive
CCOC(=O)CCCCC(=O)c1[nH]c(=O)[nH]c1CSc1nnc2c3cc(Br)ccc3n(C)c2n1	inactive	34.4	80.3%	inactive	167	inactive
O=C1C2CC=CCC2C(=O)N1c1ncn[nH]1 (stereo not given)	inactive	97.2	161%	inactive	189	inactive
CCOC(=O)C1(Cc2ccccc2)CCCN(CCO)C1 (stereo not given)	inactive	37.6	80.3%	inactive	246	inactive
O=C(O)c1cc(Sc2ccccc2)nc2ccccc12	inactive	56.6	81.9%	inactive	30.1	inactive
CCc1nnc(NC(=O)CSc2nnc(CNc3ccc(F)cc3)n2C2CCCCC2)s1	inactive	52	72.6%	inactive	0	inactive
Cc1cc(C)n2nc(SCCOc3ccccc3)nc2n1	inactive	31.1	71.1%	inactive	183	inactive
O=C(c1nnsc1S(=O)(=O)c1ccc(Cl)cc1)N1CCOCC1	inactive	39.7	77.4%	inactive	289	inactive

Compound	outcome [1]	fluorescence, percent of control (lower = inhibition) [2] [%]	GTP binding, percent of control [3]	outcome [4]	GTP binding signal, raw median fluorescence (lower = inhibition) (MCF (arbitrary fluorescence units)) [5]	outcome [6]
C=CCN1C(=NC(=O)CCCC(=O)O)SC2CS(=O)(=O)CC21 (stereo not given)	inactive	38.3	85.7%	inactive	312	inactive
Cc1ccc(NC(=S)NNC(=O)c2cn(C)nc2C)cc1	inactive	83.7	166%	inactive	180	inactive
CN(C)c1ccc(/C=C/c2ccc3c4ccccc4ccc3[n+]2-c2ccccc2)cc1	inactive	40	69.7%	inactive	236	inactive
COc1ccc(N=C2S/C(=C\c3ccc(N4CCOCC4)o3)C(=O)N2CCc2c[nH]c3ccccc23)cc1	inactive	133	212%	inactive	210	inactive
COc1cccc(Nc2ccccc2C(=O)O)c1	inactive	92.6	107%	inactive	78.2	inactive
O=C(Nc1cnn(C23CC4CC(CC(C4)C2)C3)c1)c1cnn2cccnc12	inactive	41.2	94.2%	inactive	324	inactive
O=C(O)c1ccc(CSCc2ccccc2)o1	inactive	62.4	91.5%	inactive	41.9	inactive
O=C1NC(=S)N/C1=C/c1cc([N+](=O)[O-])ccc1O	inactive	60.7	157% [at 33.3 µM]	inactive	185 [at 33.3 µM]	inactive
COc1ccc([N+](=O)[O-])cc1NC(=S)NC(NC(=O)Cc1ccc(OC)c(OC)c1)C(Cl)(Cl)Cl (stereo not given)	inactive	75.7	139%	inactive	151	inactive
Cn1c(N/N=C/c2ccccc2)nc2sc3c(c2c1=O)CCC3	inactive	71.9	117%	inactive	123	inactive
O=C(O)/C=C\C(=O)Nc1cccc(C(=O)Nc2cccc(O)c2)c1	inactive	38.6	84.2%	inactive	162	inactive
C=CCn1c(COc2ccc(F)cc2)nnc1SCC(=O)c1c[nH]c2c(CC)cccc12	inactive	50.5	60.7%	inactive	190	inactive
CC(C)(C)C(=O)C#Cc1ccccc1	inactive	53.5	203%	inactive	55.8	inactive
O=c1[nH]c2ccc(S(=O)(=O)NCc3ccccc3)cc2[nH]1	inactive	38.1	84.5%	inactive	218	inactive
CCCCN1C(=O)/C(=C/C=C2\N(C)c3ccccc3C2(C)C)SC1=S	inactive	128	134%	inactive	235	inactive
O=C(Nc1nc(-c2cccs2)cs1)c1cc2ccccc2oc1=O	inactive	51.8	130%	inactive	141	inactive
CN(/N=C/C=C/c1ccccc1)C1=NS(=O)(=O)c2ccccc21	inactive	40.3	51.8%	inactive	124	inactive
Cc1cccc(Nc2nc(NCc3ccco3)c3ccccc3n2)c1	inactive	39.2	54.7%	inactive	142	inactive
CC(=O)c1cc2c(cc1NC(=O)c1cccc(S(=O)(=O)N3CCN(C)CC3)c1)OCO2	inactive	40.9	86.3%	inactive	196	inactive
NS(=O)(=O)c1ccc(CCN2C(=O)/C(=C\c3ccc(Cl)cc3)SC2=S)cc1	inactive	29	76.5%	inactive	242	inactive
